In the library only some 2.3% were active in any assay of this set; here they are far more common.
FUS yeast rescue – FUS proteinopathy suppression in yeast. Potency, µM (titrated, usually from 76.6 µM), most hits filed as activators. S. cerevisiae FUS-expressing, growth rescue, OD600, 24 h. 0.24% of 390,000 active. AID 1347120;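 further: potency means the concentration at half of the fitted maximal effect; plate controls were DMSO vehicle for no effect and reference control for full effect; nearly all actives have a fitted effect of over 55% in size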
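Restored growth of FUS-toxic S. cerevisiae, read as 600 nm absorbance after 24 h at 30C in galactose medium (starting OD 0.005). Controls CP55940 and DMSO.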
aSyn yeast inh – rescues yeast growth from alpha-synuclein toxicity | 0.14% of 370,000 active | Potency, µM (titrated, usually from 46.1 µM), for the others: at the top dose growth rescue (activation), most hits filed as activators | AID 652106 | Yeast expressing alpha-synuclein, growth rescue, BacTiter-Glo, 24 h; further: potency means the concentration at half of the fitted maximal effect; % of control where 0% means no effect; nearly all actives have a fitted effect of over 65% in size
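Screening used galactose-induced yeast with toxic alpha-synuclein levels, exposed to compound for 24 hr at 30 deg C. Cell growth, read with BacTiter-Glo luminescence, gave the measured signal.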
Abeta yeast res – restores growth of yeast expressing A-beta42 peptide | yeast expressing A-beta42, growth rescue, OD600, 48 h; response scale: 0% DMSO, 100% iron-clioquinol control | 0.063% of 410,000 active | Potency, µM (top dose mostly 46.1 µM), most hits filed as activators; further: potency means the concentration at half of the fitted maximal effect; nearly all actives have a fitted effect of over 55% in size
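Yeast growth medium received pinned compounds, then yeast cells expressing toxic A-beta were added; plates incubated at 30 C for 48 hr. Growth read as absorbance at 600 nm, normalized to DMSO and equimolar FeCl3 plus clioquinol controls.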
TDP43 rescue – inhibitors of TDP-43 toxicity in yeast | AID 652104 | Potency, µM (titrated, usually from 46.1 µM), without a hit: at the top dose growth rescue (activation), hits mostly activators | TDP-43 expressing yeast growth rescue, BacTiter-Glo, 24 h | 1.8% of 410,000 active; further: potency means the concentration at half of the fitted maximal effect; % of control where 0% means no effect; nearly all actives have a fitted effect of over 50% in size
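Galactose-induced TDP-43 yeast, OD600=0.02, compound pinned; 24 hr, 30 deg C; BacTiter-Glo luminescence for growth. Inhibitors of TDP-43 toxicity read as activators.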
Akt phos inh – Akt phosphorylation inhibition; activity change, % for hits at 50 µM; Neuro2A IGF-stimulated pAkt S473 HTRF, 20 min; stronger effect = lower value; 0.32% of 360,000 active; in the data active means activity change below about -80%; inconclusive means mostly about -51% to -80%; further: on the % scale 0 is the no-effect control and ±100 the full control effect
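Single-point screen (50 µM final compound) in Neuro2A cells stimulated 20 min with 6 nM IGF at 37 deg C. After lysis, Ser473-phosphorylated Akt read by HTRF (ex 330 nm, em 615/665 nm) as the 665/615 ratio.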
The depositor's hits bear a star; i = inactive; u = inconclusive; x = no result shown; [ ] = remark or other dose. Unless noted, the call rests on the fitted dose curve; in most records, active means well fitted curve in the direction sought with a large enough effect; inconclusive means small, poorly fitted or top-dose-only effect, or another doubt; inactive means no such curve, though single readings can be large; an effect the other way counts as inactive or inconclusive.

SMILES	FUS yeast rescue	aSyn yeast inh	Abeta yeast res	TDP43 rescue	Akt phos inh
CC(C)CCNC(=O)C(=O)Nc1c2c(nn1-c1ccc(Cl)cc1)CSC2	i	x	i	19%	x
CCCCN(CCCC)C1=C(C(=O)c2ccccc2)N(C)S(=O)(=O)c2ccccc21	i	16µM*	i	6%	x
O=C(Nc1ccc(Br)cc1)N1CCCCCCC1	i	-6%	i	-5%	-110%*
O=C(Nc1ccccc1)C1Cc2c(-c3ccco3)ccnc2O1 (centres undefined)	i	u	i	25µM*	i
CCCS(=O)(=O)N1CCN(C(=O)c2cccnc2)CC1	i	5%	i	8%	i
COc1ccccc1C(=O)Oc1c(Sc2ccccc2)c(C)nn1C(C)(C)C	i	x	i	5%	x
CCCCOC(=O)c1ccc(NC(=O)Cc2coc3c(C)c(C)ccc23)cc1	i	x	i	-23%	x
S=C(NCCCc1cnc[nH]1)NCCCN(Cc1ccc(Cl)cc1)c1cc(-c2ccccc2)ccn1	x	-22%	x	x	x
Clc1ccc(-n2ncc3c(N4CCCCCC4)ncnc32)cc1	i	-2%	i	9%	i
CSc1ccc(C2C(C#N)=C(N)Oc3c2ccc(=O)c2c(C)oc(C)c32)cc1 (centres undefined)	22µM*	u	i	-31%	i
Cc1ccc(OCc2nc(C#N)c(NCc3ccco3)o2)cc1	i	15%	i	11µM*	i
Cc1nc(Cl)sc1C(=O)Nc1cccc(Cl)c1	i	16%	i	14µM*	i
Cc1ccc(N(Cc2cccs2)C(=O)c2ccccc2[N+](=O)[O-])cc1	i	x	i	-2%	x
CCOCCOC(=O)C(C)Oc1ccc(Oc2ncc(Cl)cc2Cl)cc1 (centres undefined)	x	-10%	i	-3%	i
O=C(NC1CCCC1)c1ccc2c(c1)N(Cc1c(F)cccc1Cl)C(=O)c1ccccc1S2	u	x	i	13%	x
Cc1cc(C)cc(-n2ccnc2SCC(=O)Nc2cccc3ccccc23)c1	i	10%	i	20µM*	x
CCCC12CN3CC(C)(CN(C1)C31CCCCC1)C2=O	i	0%	i	12%	i
c1ccc(Oc2ccc(-c3ccn[nH]3)cc2)cc1	i	-28%	i	14µM*	i
CCCOC(=O)NC(CC)COC(=O)Nc1cccc(C)c1C (centres undefined)	i	3%	i	21%	-116%*
CCC(COC(=O)Nc1cccc(C)c1C)NC(=O)OCC(C)C (centres undefined)	i	4%	i	-6%	i
COc1c(Cl)cc(C(=O)O)cc1Cl	i	-9%	i	35µM*	i
O=C(CN1CCSc2ccccc21)N1CCN(c2ccc(F)cc2)CC1	i	4%	i	22%	x
O=C(NCc1ccccn1)Nc1ccc(Br)cc1Cl	i	3%	i	24%	i
CC(C)C(=O)NC(c1ccc(Cl)cc1Cl)c1ccc2cccnc2c1O (centres undefined)	i	u	i	25µM*	i
CCOC(=O)c1nn(-c2ccc(C)cc2)cc1C(=O)c1ccccc1	i	x	i	13µM*	x
SMILES	FUS yeast rescue	aSyn yeast inh	Abeta yeast res	TDP43 rescue	Akt phos inh
Cc1ccc(O)c(-c2cc3ccccc3[nH]2)c1	i	-5%	i	3.2µM*	i
O=C(COc1ccc2c(c1)CCC2)NCc1cccc(Cl)c1	i	0%	i	20µM*	i
COc1ccc(NC(=O)C2(C)CCN2C(=O)c2ccccc2CCc2ccccc2)cc1OC (centres undefined)	u	12%	i	18µM*	i
COc1cccc(C(=O)NCCc2csc(-c3ccc(Cl)cc3)n2)c1	i	x	i	35µM*	x
COc1ccc(CN2CCc3nc(N4CCN(c5ccc(F)cc5)CC4)ncc3C2)c(OC)c1OC	i	x	i	19%	x
Cc1nc(C)c(-c2csc(Nc3ccccn3)n2)s1	i	-21%	u	35µM*	i
COc1ccc(C(=O)Nc2nnc(SCc3cc(=O)n4cccc(C)c4n3)s2)cc1	i	x	i	0%	x
O=C(Cn1c(C(F)(F)F)nc2ccccc21)Nc1ccccc1N1CCOCC1	i	0%	i	9%	i
COc1cc(CO)cc(-c2cc(CO)cc(OC)c2OC)c1OC	i	1%	i	17%	-107%*
COc1ccc(-c2sc3cc4c(cc3c2C#CCO)OCO4)cc1	i	-14%	i	3%	i
O=C1Nc2ccccc2CCc2ccccc21	i	-5%[1.84 µM]	i	13%	i
COc1ccc(N2CCN(C(=O)c3cc(-c4ccc(F)cc4)[nH]c3C)CC2)cc1	u	17%	i	u	i
Cc1ccccc1-c1n[nH]c(=S)o1	i	-18%	i	-12%	-102%*
O=C(COc1cccc2cccnc12)N/N=C/c1ccccc1O	i	4%	i	1%	i
CCCCOc1cccc(C(=O)N(Cc2ccc(C)o2)c2ccccn2)c1	i	x	i	18%	x
CN(CC1COc2ccccc2O1)C(=O)CSc1ncnc2sccc12 (centres undefined)	u	10%[1.84 µM]	i	18µM*	i
O=[N+]([O-])c1cccc(/C=N\N=C2c3ccccc3-c3ccccc32)c1O	x	-8%	i	-33%	i
CNc1c(Br)cc(/C=C2\C=C(C(O)c3cc(Br)c(NC)c(Br)c3)c3ccccc32)cc1Br (centres undefined)	x	0%	x	x	x
Cc1ccc(Sc2c(C)nn(C(=O)c3ccc(Br)cc3)c2C)cc1	i	x	i	u	x
CCN1C(=O)[C@@H]2[C@@H](c3ccc(-c4ccc(F)cc4)c(OC)c3)N3CCCC[C@@]3(C(=O)OC)[C@@H]2C1=O	u	-14%	i	u	i
Cc1cc(Cl)n2c(nc3ccccc32)c1C#N	i	-71%	i	3.2µM*	i
CCCc1cc(N2CCN(c3ccccc3F)CC2)n2cnnc2n1	i	x	i	20µM*	x
CC1(C(=O)Nc2ccc(F)cc2F)CCN1C(=O)Cc1ccc(Cl)cc1Cl (centres undefined)	i	14%	i	16µM*	i
O=C(NC(=S)Nc1ccc(Br)cc1)C1CCCCC1	i	0%	u	21%	i
Clc1cccc(Cl)c1/C=C/c1ccn[nH]1	i	-4%	i	22µM*	i
CCC(C)(C)C(=O)O[C@H]1C[C@@H](C)C=C2C=C[C@H](C)[C@H](CC[C@@H]3C[C@@H](O)CC(=O)O3)[C@H]21	i	16%	i	14µM*	i
Cc1cccc2sc(N(Cc3cccnc3)C(=O)c3cccs3)nc12	i	x	i	32µM*	x
COc1ccccc1NC(=O)Cc1coc2cc(C)ccc12	i	5%	i	11µM*	i
Cc1ccc(NC(=S)NC(=O)C2CC2)cc1Cl	i	-20%	u	32µM*	i
